Assay [1] in a line: Human pregnane X receptor (PXR) small molecule agonists, qHTS cell viability counter screen (AID 1346977). Also: nearly all actives have a fitted effect of over 50% in size. Also: potency is read from the fitted curve at half-maximal effect. In short, it runs like this:
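Measures live-cell protease fluorescence (CellTiter-Fluor) in PXR-Luc HepG2 cells treated 24hr with compounds at 37C. Cells had 5hr to attach before pin transfer of DMSO solutions.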

Assay [2] can be described thus: Caspase-3/7 induction in HepG2 cells by small molecules, qHTS assay (AID 1346978). Also: nearly all actives have a fitted effect of over 15% in size. Put shortly:
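Wild-type HepG2 cells (2,000/well) were settled 5 h at 37 C, 5% CO2, then exposed to compounds in DMSO for 17 h. Caspase-3/7 activity was read by luminescence 30 min after adding Caspase-Glo 3/7 reagent at room temperature.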
A general note: Quantitative high-throughput screening tests each substance at several concentrations.

Assay [3] in a line: Caspase-3/7 induction in CHO-K1 cells by small molecules, qHTS cell viability counter screen (AID 1346979). Also: nearly all actives have a fitted effect of over 35% in size. Also: potency is read from the fitted curve at half-maximal effect. In short, it runs like this: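 In the same wells as the caspase read, viability of compound-treated wild-type CHO-K1 cells was assessed using CellTiter-Fluor, added after 16hr at 37C and measured by fluorescence following 1hr further incubation.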
The nature of assay [4]: Caspase-3/7 induction in CHO-K1 cells by small molecules, qHTS assay (AID 1346980). Also: nearly all actives have a fitted effect of over 15% in size. In short, it runs like this: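 Wild-type cells were seeded at 1,500 per well and settled 5 hr at 37 C, 5% CO2, then exposed to DMSO-dissolved compounds for 17 hr. Caspase-Glo 3/7 reagent was added, and luminescence was read after 30min at room temperature.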
Assay [5] in a line: Caspase-3/7 induction in HepG2 cells by small molecules, qHTS cell viability counter screen (AID 1346981). Also: nearly all actives have a fitted effect of over 30% in size. Also: potency is read from the fitted curve at half-maximal effect. In short, it runs like this: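 CellTiter-Fluor fluorescence measured viability in the same wells used for Caspase-Glo 3/7. HepG2 (wild type) at 2,000 cells/well were pre-incubated 5 hr, dosed, and given reagent at 16 hr, with 1 hr further at 37C.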
Assay [6] has as its target Nuclear receptor subfamily 1 group I member 2 (Homo sapiens) (UniProt O75469). The experiment in a line: Human pregnane X receptor (PXR) small molecule agonists, qHTS assay (AID 1346982). Also: nearly all actives have a fitted effect of over 35% in size. Also: potency is read from the fitted curve at half-maximal effect. Put shortly:
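Agonist mode: luminescence from ONE-Glo after 24 h compound exposure at 37C in HepG2 cells carrying hPXR-responsive CYP3A4 luciferase, plated in charcoal-stripped serum medium 5 h beforehand.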

For assay [7], the target named is Cytochrome P450 2C9 (Homo sapiens) (UniProt P11712). The experiment in a line: Cytochrome P450 Family 2 Subfamily C Member 9 (CYP2C9) small molecule antagonists: luciferase reporter qHTS assay (AID 1671198). Also: nearly all actives have a fitted effect of over 50% in size. Also: potency is read from the fitted curve at half-maximal effect. In short, it runs like this: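 CYP2C9 activity was measured with a P450-Glo proluciferin substrate. Enzyme–substrate mix was held with compound for 10 min at room temperature, then NADPH regeneration solution was added for 1 h at 37C. Luciferin product was read as luminescence.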
Cytochrome P450 2C9 (Homo sapiens), sequence (P11712 whole entry, looked up): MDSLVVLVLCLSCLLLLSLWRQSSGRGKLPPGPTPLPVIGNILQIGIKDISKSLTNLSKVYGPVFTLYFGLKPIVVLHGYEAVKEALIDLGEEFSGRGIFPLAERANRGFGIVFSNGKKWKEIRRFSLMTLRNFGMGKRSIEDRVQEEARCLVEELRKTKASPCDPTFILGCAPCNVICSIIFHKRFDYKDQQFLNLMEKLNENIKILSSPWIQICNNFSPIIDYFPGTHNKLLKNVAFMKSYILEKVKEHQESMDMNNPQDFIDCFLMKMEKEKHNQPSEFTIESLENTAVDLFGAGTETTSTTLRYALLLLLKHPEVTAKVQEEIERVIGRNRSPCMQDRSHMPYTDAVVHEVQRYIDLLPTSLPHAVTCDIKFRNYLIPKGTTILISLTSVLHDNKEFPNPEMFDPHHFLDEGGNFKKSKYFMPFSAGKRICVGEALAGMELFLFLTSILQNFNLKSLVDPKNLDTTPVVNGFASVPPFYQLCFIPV
For orientation: A reporter such as luciferase makes a cellular process visible.

Assay [8] has as its target Cytochrome P450 1A2 (Homo sapiens) (UniProt P05177). Kind of assay: Cytochrome P450 Family 1 Subfamily A Member 2 (CYP1A2) small molecule antagonists: luciferase reporter qHTS assay (AID 1671199). Also: nearly all actives have a fitted effect of over 50% in size. Also: potency is read from the fitted curve at half-maximal effect. In short, it runs like this:
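Luminescence from luciferin formed by CYP1A2 from a proluciferin substrate, read 20 min after detection reagent. Compound was pre-incubated 10 min with enzyme-substrate, and reaction started with NADPH regeneration solution for 1 h at room temperature; furafylline control.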

Assay [9] has as its target Voltage-gated inwardly rectifying potassium channel KCNH2 (Homo sapiens) (UniProt Q12809). Kind of assay: Human Ether-a-go-go-Related Gene (hERG) channel small molecule antagonists: fluorescence cell-based qHTS assay (AID 1671200). Also: nearly all actives have a fitted effect of over 50% in size. Also: potency is read from the fitted curve at half-maximal effect. Put shortly: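 Quantitative HTS in hERG-U2OS cells: thallium entry through the channel reports activity, read as continuous 480/540 nm fluorescence over 2 min after stimulus addition.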
(In general: hERG is a cardiac potassium channel; its block is linked to QT prolongation.)

The target in assay [10] is Cytochrome P450 2D6 (Homo sapiens) (UniProt P10635). Kind of assay: Cytochrome P450 Family 2 Subfamily D Member 6 (CYP2D6) small molecule antagonists: luciferase reporter qHTS assay (AID 1671196). Also: nearly all actives have a fitted effect of over 50% in size. Also: potency is read from the fitted curve at half-maximal effect. Put shortly:
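CYP2D6 activity was followed as luminescence from its luciferin product after a 1 h NADPH-driven reaction at room temperature. Enzyme-substrate mix and compound were pre-incubated for 10 min, and the signal was read 20 min after adding detection reagent.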

Assay [11] addresses Nuclear receptor subfamily 1 group I member 2 (Homo sapiens) (UniProt O75469). The experiment in a line: CYP3A4 induction through human pregnane X receptor (PXR) by small molecules, qHTS assay (AID 1346984). Also: nearly all actives have a fitted effect of over 40% in size. In short, it runs like this: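 Read-out is luminescence after One-Glo addition, following a 3 hr, 37C incubation with Luciferin-IPA CYP3A4 substrate (3uM final). Before that, compounds were on DPX-2 cells (HepG2 co-transfected with PXR element plus CYP3A4-promoter luciferase) for 24 hr at 37C.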

Assay [12] has the same target. The experiment in a line: Human pregnane X receptor (PXR) activation by small molecules, qHTS assay (AID 1346985). Also: nearly all actives have a fitted effect of over 40% in size. Also: potency is read from the fitted curve at half-maximal effect. Put shortly:
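DPX-2 cells (HepG2 co-transfected with a PXR response element and a CYP3A4-promoter luciferase construct) were seeded at 2,000 per well, rested 5 hr at 37C, then exposed to DMSO-dissolved compounds for 24 hr. Activation was read as luciferase luminescence.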

Assay [13] addresses Cytochrome P450 2C19 (Homo sapiens) (UniProt P33261). The experiment in a line: Cytochrome P450 Family 2 Subfamily C Member 19 (CYP2C19) small molecule antagonists: luciferase reporter qHTS assay (AID 1671197). Also: nearly all actives have a fitted effect of over 65% in size. Also: potency is read from the fitted curve at half-maximal effect. In short, it runs like this:
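P450-Glo CYP2C19 screening system; proluciferin substrate; DMSO compound stocks; 10 min RT preincubation; NADPH regeneration, 1 h at 37C; luciferin detection reagent, 20 min RT; luminescence as RLU.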

The target in assay [14] is Cytochrome P450 3A4 (Homo sapiens) (UniProt P08684). Kind of assay: Cytochrome P450 Family 3 Subfamily A Member 4 (CYP3A4) small molecule antagonists: luciferase reporter qHTS assay (AID 1671201). Also: nearly all actives have a fitted effect of over 50% in size. Also: potency is read from the fitted curve at half-maximal effect. In short, it runs like this: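 Inhibition of CYP3A4 is measured as loss of light: the enzyme converts a proluciferin substrate to luciferin, detected luminescently. Reaction ran 1 h at room temperature with NADPH regeneration after a 10 min compound preincubation.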
Cytochrome P450 3A4 (Homo sapiens), sequence (P08684 whole entry, looked up): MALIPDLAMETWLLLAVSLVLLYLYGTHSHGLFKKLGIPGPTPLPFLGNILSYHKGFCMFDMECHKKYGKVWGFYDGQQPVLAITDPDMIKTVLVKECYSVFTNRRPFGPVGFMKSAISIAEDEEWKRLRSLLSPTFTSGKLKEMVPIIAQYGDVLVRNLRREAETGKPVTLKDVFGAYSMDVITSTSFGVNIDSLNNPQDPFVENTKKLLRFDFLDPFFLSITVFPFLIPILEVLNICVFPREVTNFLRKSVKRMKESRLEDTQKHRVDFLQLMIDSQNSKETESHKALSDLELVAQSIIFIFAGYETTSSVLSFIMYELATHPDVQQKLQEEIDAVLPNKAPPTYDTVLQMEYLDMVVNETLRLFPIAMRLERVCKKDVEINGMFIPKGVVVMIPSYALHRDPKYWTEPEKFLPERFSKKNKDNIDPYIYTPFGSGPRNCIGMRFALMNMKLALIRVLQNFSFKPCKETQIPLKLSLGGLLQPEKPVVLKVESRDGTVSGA

Assay [15] concerns the target Nuclear receptor subfamily 1 group I member 2 (Rattus norvegicus) (UniProt Q9R1A7). Kind of assay: Rat pregnane X receptor (rPXR) activation by small molecules, qHTS assay (AID 1346983). Also: nearly all actives have a fitted effect of over 20% in size. The settings on record: rPXR luciferase reporter cells, One-Glo luminescence, 24 h; max activation: stronger effect = higher value. In short, it runs like this:
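Cell-based rPXR luciferase reporter assay, 2,000 cells per well, rested 5hr at 37 C before compound addition in DMSO, then 24 hr at 37 C. One-Glo reagent was added and luminescence read after 30 min at room temperature.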

The structures appear in SMILES notation. Values without a mark were called inactive. Records with an inconclusive call do not appear. Calls of active or inactive are those of the source. Calls follow the shape of the dose curve; as a rule, active = well fitted curve in the direction sought with a large enough effect in the repeat runs; inconclusive = weak or mixed curves; inactive = no such curve, though single readings can be large; an effect the other way counts as inactive or inconclusive.
% is scaled to controls: 0 for no effect and ±100 for the full control effect.

Cytochrome P450 2D6 (Homo sapiens), sequence (P10635 whole entry, looked up): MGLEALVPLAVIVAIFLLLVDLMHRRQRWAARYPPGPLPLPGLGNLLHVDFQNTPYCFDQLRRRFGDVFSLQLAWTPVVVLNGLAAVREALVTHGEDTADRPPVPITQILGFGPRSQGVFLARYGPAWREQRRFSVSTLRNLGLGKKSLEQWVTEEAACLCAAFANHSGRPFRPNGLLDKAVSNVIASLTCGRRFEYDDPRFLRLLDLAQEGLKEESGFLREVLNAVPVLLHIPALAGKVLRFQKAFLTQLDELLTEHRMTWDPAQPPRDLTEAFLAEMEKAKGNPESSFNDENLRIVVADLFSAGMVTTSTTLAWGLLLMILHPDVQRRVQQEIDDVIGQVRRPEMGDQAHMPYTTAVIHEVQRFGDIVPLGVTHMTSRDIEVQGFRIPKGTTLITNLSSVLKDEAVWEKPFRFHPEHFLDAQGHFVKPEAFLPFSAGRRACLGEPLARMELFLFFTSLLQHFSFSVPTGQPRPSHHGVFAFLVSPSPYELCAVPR
Nuclear receptor subfamily 1 group I member 2 (Homo sapiens), sequence (O75469 whole entry, looked up): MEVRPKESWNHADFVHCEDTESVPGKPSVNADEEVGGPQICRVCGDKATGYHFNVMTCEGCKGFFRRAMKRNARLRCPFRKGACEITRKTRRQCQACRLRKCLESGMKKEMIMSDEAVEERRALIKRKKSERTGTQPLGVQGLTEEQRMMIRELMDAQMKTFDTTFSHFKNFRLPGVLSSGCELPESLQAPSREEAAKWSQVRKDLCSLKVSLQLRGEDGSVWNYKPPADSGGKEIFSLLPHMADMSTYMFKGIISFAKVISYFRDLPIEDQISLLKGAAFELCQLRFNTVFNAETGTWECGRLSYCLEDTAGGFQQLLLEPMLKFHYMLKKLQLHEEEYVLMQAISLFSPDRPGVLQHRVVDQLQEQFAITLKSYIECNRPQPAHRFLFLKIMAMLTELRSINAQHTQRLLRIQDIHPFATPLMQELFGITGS
Voltage-gated inwardly rectifying potassium channel KCNH2 (Homo sapiens), sequence (Q12809 whole entry, looked up): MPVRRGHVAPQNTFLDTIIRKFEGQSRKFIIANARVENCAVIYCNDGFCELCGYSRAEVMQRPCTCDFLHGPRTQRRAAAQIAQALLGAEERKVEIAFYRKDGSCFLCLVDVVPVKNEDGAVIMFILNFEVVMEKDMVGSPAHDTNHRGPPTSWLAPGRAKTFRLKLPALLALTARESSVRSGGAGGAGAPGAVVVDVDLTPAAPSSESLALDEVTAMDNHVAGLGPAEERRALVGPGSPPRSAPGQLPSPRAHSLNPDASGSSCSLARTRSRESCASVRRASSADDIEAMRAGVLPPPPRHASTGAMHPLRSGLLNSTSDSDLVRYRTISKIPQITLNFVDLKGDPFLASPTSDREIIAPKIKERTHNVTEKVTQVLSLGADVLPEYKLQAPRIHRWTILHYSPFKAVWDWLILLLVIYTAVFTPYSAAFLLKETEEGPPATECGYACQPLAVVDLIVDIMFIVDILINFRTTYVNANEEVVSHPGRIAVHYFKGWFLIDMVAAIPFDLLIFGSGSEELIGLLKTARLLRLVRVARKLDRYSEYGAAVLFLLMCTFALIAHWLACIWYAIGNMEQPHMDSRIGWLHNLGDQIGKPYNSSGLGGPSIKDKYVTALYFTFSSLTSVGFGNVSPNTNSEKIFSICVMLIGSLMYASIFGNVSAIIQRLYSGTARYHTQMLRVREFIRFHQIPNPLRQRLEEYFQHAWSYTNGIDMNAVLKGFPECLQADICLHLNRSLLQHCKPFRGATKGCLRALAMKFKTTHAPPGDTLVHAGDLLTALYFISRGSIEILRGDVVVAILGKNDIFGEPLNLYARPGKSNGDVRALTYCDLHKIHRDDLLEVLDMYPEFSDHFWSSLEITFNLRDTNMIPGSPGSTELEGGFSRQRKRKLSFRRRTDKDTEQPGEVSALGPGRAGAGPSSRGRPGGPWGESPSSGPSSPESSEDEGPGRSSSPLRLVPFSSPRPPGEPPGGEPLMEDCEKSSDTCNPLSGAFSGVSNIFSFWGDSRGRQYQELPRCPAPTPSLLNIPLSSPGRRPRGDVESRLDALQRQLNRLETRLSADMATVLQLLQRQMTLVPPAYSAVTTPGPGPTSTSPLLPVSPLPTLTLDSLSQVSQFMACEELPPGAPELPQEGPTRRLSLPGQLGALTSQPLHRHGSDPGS
Cytochrome P450 1A2 (Homo sapiens), sequence (P05177 whole entry, looked up): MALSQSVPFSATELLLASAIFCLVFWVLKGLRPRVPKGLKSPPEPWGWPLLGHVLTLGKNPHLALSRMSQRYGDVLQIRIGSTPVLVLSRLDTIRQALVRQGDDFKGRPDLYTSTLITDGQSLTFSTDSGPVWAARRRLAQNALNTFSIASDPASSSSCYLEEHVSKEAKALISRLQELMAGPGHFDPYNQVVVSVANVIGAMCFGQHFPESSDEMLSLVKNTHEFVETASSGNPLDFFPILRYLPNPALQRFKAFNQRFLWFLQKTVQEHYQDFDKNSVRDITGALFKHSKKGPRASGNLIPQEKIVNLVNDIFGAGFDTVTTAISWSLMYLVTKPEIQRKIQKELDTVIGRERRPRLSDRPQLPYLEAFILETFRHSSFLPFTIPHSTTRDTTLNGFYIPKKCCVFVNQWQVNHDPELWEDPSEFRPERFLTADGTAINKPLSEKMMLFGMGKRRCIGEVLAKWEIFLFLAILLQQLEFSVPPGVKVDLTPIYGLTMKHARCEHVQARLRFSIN
Cytochrome P450 2C19 (Homo sapiens), sequence (P33261 whole entry, looked up): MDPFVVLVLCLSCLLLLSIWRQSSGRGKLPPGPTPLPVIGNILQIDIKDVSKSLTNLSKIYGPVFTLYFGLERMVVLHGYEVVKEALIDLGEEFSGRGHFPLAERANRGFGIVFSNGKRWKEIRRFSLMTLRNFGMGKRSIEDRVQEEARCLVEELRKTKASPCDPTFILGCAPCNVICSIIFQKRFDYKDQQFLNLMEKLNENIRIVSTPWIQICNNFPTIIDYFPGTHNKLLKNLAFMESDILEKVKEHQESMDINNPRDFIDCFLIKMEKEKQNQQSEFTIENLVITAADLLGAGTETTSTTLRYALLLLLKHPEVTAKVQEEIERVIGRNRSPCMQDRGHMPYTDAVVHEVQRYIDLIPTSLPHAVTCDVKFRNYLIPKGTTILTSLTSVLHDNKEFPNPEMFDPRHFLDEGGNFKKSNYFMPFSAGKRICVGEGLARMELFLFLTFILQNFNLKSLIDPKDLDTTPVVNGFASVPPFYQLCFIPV
Nuclear receptor subfamily 1 group I member 2 (Rattus norvegicus), sequence (Q9R1A7 whole entry, looked up): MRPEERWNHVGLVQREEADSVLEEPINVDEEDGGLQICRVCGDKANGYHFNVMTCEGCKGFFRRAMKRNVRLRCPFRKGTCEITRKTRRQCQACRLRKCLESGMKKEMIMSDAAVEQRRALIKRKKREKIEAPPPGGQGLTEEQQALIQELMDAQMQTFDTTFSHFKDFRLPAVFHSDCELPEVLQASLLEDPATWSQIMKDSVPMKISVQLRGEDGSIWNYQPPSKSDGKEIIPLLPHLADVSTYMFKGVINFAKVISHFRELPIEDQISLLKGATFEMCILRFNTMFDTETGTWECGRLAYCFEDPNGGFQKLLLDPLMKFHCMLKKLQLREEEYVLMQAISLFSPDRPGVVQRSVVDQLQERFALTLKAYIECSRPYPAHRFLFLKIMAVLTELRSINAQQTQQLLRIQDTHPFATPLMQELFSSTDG

As for `CCCCCC[C@@H](O)C/C=C\CCCCCCCC(=O)OCC(O)CO` (some centres not stated), the Potency entry in [1], in assay [2], in assay [3], in [4], in assay [5] and in assay [8] was “inactive” each time. For the same compound, in [9], the Potency entry is “inactive”. The values for the Potency in assay [6] and in assay [7] were 34.4 µM (active) and 11.2 µM (active), respectively.
Take `Oc1cc2c(cc1O)[C@H]1c3ccc(O)c(O)c3OC[C@@]1(O)C2`: the Potency in assay [1] was 27.6 µM (active); in [3], 27.6 µM (active); in assay [5] it was 55.1 µM (active); in assay [10], 36 µM (active); in [7] it was 32.1 µM (active); in assay [8], 36 µM (active). The Potency entry in assay [2], in assay [4], in assay [6] and in assay [9] was “inactive” in each case.
As for `CC1(CN2CCC(n3c(=O)[nH]c4ccccc43)CC2)OCc2ccccc2-n2cccc21` (configuration not stated), the Potency in assay [1] is 29.8 µM (active); in assay [3], 29.8 µM (active); in assay [6], 29.8 µM (active); in assay [12], 4.47 µM (active); in assay [10], 2.45 µM (active); in assay [13], 21.9 µM (active). Also, the Potency in assay [7] is 13.8 µM (active); in assay [9] it was 8.49 µM (active). Besides, the Potency result in assay [2], in assay [4] and in assay [11] was “inactive” each time.
On to `C=C(C)C(=O)OCCCCCCCCCCCCC`, for which the Potency result in [1], in assay [2], in assay [3], in assay [4], in assay [6] and in assay [7] was “inactive” each time. The Potency result in assay [8] and in [9] was “inactive” each time. The Potency in assay [14] was 55.7 µM (active).
In the case of `CC1CC(OC(=O)C(O)c2ccccc2)CC(C)(C)N1C` (configuration not stated), the Potency entry in [1], in assay [2], in [3], in assay [4], in assay [5] and in [7] was “inactive” each time. For the same compound, the Potency result in [8] and in assay [9] was “inactive” throughout.
Consider `CC(O)c1ccccc1` (configuration not stated), for which the Potency entry in assay [1], in assay [2], in assay [3], in assay [4], in [6] and in assay [10] was “inactive” in each case. Further, the Potency entry in [13], in assay [7], in [9] and in [14] was “inactive” each time.
As for `C=C(C)[C@@H]1CCC2=CCC[C@@H](C)[C@]2(C)C1`, the Potency result in [1], in [2], in [3], in assay [5], in [10] and in [8] was “inactive” each time. Also, the Potency entry in assay [9] is “inactive”. For the same compound, the Potency is 38.6 µM (active) in assay [6], 11.2 µM (active) in [13], 63.3 µM (active) in assay [7] and 71 µM (active) in [14].
As for `CCOC(=O)/C=C/C(=O)OCC`, the Potency result in assay [1], in assay [2], in assay [3], in [4], in assay [6] and in [10] was “inactive” in each case. For the same compound, the Potency result in assay [7], in [9] and in assay [14] was “inactive” throughout.
Take `Brc1cc2ccccc2c2ccccc12`: the Potency entry in assay [1], in [2], in assay [3], in assay [4], in assay [5] and in assay [10] was “inactive” in each case. The Potency result in assay [9] is “inactive”. Also, the Potency in [13] is 40.2 µM (active); in [8], 0.32 µM (active).
Consider `CCOC(=O)c1ccc(I)cc1`, for which the Potency result in [1], in assay [2], in [3], in assay [4], in assay [6] and in assay [9] was “inactive” in each case. In addition, in [14], the Potency entry is “inactive”. The Potency in assay [8] was 10.1 µM (active).
As for `C[C@]1(Cn2ccnn2)[C@H](C(=O)O)N2C(=O)C[C@H]2S1(=O)=O`, the Potency entry in [1], in assay [2], in [3], in assay [5], in assay [6] and in assay [11] was “inactive” throughout. Also, the Potency result in [12], in assay [13], in [7], in assay [8], in [9] and in assay [14] was “inactive” in each case. The max activation in [15] was -2%.

For the origin of these results see PubChem BioAssay (Tox21).
